Drawing on PubChem BioAssay (NCI), this text covers growth for 13 compounds.

Some test systems named below: HCT-15 colon; HT29 colon; SNB-75 CNS; SNB-19 CNS; U251 CNS; PC-3 prostate; SK-MEL-5 melanoma; UACC-62 melanoma; LOX IMVI melanoma; SK-MEL-28 melanoma.
Assay in all cases: NCI-60 one-dose screen, 48 h (100 = growth as untreated, 0 = no growth, -100 = all killed)
Holding throughout (settings): 10 µM

Molecules are shown by their SMILES. Compounds without any hit were thinned out: in the full panel of roughly 83,000, 20% have a hit.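 96-well plates, one dose, 48 hours. Percent growth reported; active if below 10.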 A number with no mark means an inactive call. Calls of active or inactive are those of the source.

For the compound `CNC(=O)c1c(I)c(NC(C)=O)c(I)c(C(=O)O)c1I`, the growth in the assay on HCT-15 colon was 105%; in the assay on HT29 colon, 103%; with SNB-75 CNS it was 87.3%; in the assay on SNB-19 CNS it was 96.2%; in the assay with U251 CNS, 102%; with PC-3 prostate, 93%. Besides, the growth with SK-MEL-5 melanoma is 108%; with UACC-62 melanoma, 98.5%; in the assay on LOX IMVI melanoma it was 94.5%; in the assay on SK-MEL-28 melanoma it was 114%.

As to `COc1ccc(-c2cc(-c3ccc(Cl)cc3)nc(SCCCC(=O)NO)n2)cc1`, the growth is 14.5% with HCT-15 colon; 13.3% in the assay with HT29 colon; -6% (active) in the assay on SNB-75 CNS; 13.5% with SNB-19 CNS; 5.21% (active) with U251 CNS; 0.504% (active) in the assay on PC-3 prostate. The growth was -52.5% (active) in the assay with SK-MEL-5 melanoma, -57.2% (active) with UACC-62 melanoma, -24.9% (active) in the assay on LOX IMVI melanoma and 31.9% with SK-MEL-28 melanoma.

For the compound `COc1ccc2nc3cc(Cl)ccc3c(NCCCNCCO)c2c1`, the growth is 13.6% with HCT-15 colon; -66.3% (active) in the assay on HT29 colon; -36.4% (active) with SNB-75 CNS; 4.9% (active) in the assay with SNB-19 CNS; -45.2% (active) in the assay with U251 CNS; -30.6% (active) in the assay with PC-3 prostate. For the same compound, the growth in the assay with SK-MEL-5 melanoma is 14.3%; with UACC-62 melanoma it was -64.2% (active); in the assay on LOX IMVI melanoma, -59.7% (active); in the assay with SK-MEL-28 melanoma, -49% (active).

On to `CN(C)CCN(Cc1ccccc1)c1ccc2ccccc2n1`, for which the growth is 98% with HCT-15 colon; 89.7% in the assay with HT29 colon; 82% in the assay on SNB-75 CNS; 95.6% in the assay with SNB-19 CNS; 94.2% in the assay with U251 CNS; 81.4% with PC-3 prostate. For the same compound, the growth is 91.7% in the assay with SK-MEL-5 melanoma, 92.9% in the assay on UACC-62 melanoma, 88.8% in the assay with LOX IMVI melanoma and 101% with SK-MEL-28 melanoma.

Consider `O=[N+]([O-])c1ccc(NCSc2ccc(Cl)cc2)cc1`, for which the growth with HCT-15 colon is 96.9%; in the assay on HT29 colon it was 107%; in the assay with SNB-75 CNS it was 98.6%; with SNB-19 CNS, 103%; in the assay on U251 CNS, 82%; in the assay with PC-3 prostate it was 80.9%. Moreover, the growth in the assay with SK-MEL-5 melanoma was 100%; in the assay with UACC-62 melanoma it was 77.8%; in the assay on LOX IMVI melanoma, 81.9%; in the assay with SK-MEL-28 melanoma, 104%.

As to `O=C(CC(CC(=O)c1ccccc1)c1ccccc1O)c1ccccc1`, the growth with HCT-15 colon was 96.5%; in the assay on HT29 colon, 90.3%; in the assay with SNB-75 CNS, 89.1%; with SNB-19 CNS, 91.2%; with U251 CNS, 92%; with PC-3 prostate, 81%. Also, the growth was 88.6% in the assay on SK-MEL-5 melanoma, 81.5% with UACC-62 melanoma, 93.5% with LOX IMVI melanoma and 101% in the assay with SK-MEL-28 melanoma.

Regarding `COc1cc2cc(Oc3ccc(NC(=O)c4cccc(C(F)(F)F)c4)cc3)c(C)nc2cc1OC`, the growth is 38.3% in the assay with HCT-15 colon; 31.3% in the assay on HT29 colon; 68.4% with SNB-75 CNS; 58.8% in the assay on SNB-19 CNS; 19.5% in the assay with U251 CNS; 9.54% (active) in the assay with PC-3 prostate. Moreover, the growth in the assay on SK-MEL-5 melanoma was 2.78% (active); in the assay on UACC-62 melanoma, 29.3%; in the assay with LOX IMVI melanoma, 45.8%; in the assay with SK-MEL-28 melanoma, 71.4%.

Consider `O=C1CSC(=S)N1/N=C/c1ccc(Cl)s1`, for which the growth in the assay on HCT-15 colon was 97.9%; in the assay on HT29 colon it was 110%; in the assay on SNB-75 CNS it was 111%; in the assay on SNB-19 CNS it was 97.7%; in the assay on U251 CNS, 99.3%; with PC-3 prostate, 98.1%. Besides, the growth in the assay on SK-MEL-5 melanoma is 97%; in the assay with UACC-62 melanoma, 100%; in the assay with LOX IMVI melanoma, 88.5%; with SK-MEL-28 melanoma, 107%.

With `CCCC1(CN2c3ccccc3Sc3ccc(Cl)cc32)CCN(CC)C1` (stereo not given), the growth with HCT-15 colon is 3.6% (active); in the assay with HT29 colon it was -68% (active); with SNB-75 CNS it was 1.99% (active); with SNB-19 CNS it was -36.3% (active); in the assay on U251 CNS, -92% (active); in the assay on PC-3 prostate it was 5.75% (active). In addition, the growth in the assay on SK-MEL-5 melanoma was -95.9% (active); in the assay with UACC-62 melanoma, -21.4% (active); with LOX IMVI melanoma, -100% (active); in the assay on SK-MEL-28 melanoma, -67.8% (active).

Turning to `COc1ccc(Cl)cc1Nc1nc(C(F)(F)F)ccc1C(=O)N/N=C/c1ccc(Cl)cc1`, the growth with HCT-15 colon is 25.4%; in the assay with HT29 colon, 25.2%; in the assay on SNB-75 CNS it was 33.8%; in the assay on SNB-19 CNS, 60.2%; in the assay with U251 CNS, 29.9%; in the assay on PC-3 prostate, 34.6%. In addition, the growth in the assay on SK-MEL-5 melanoma was 24.3%; in the assay with UACC-62 melanoma, 24.1%; in the assay with LOX IMVI melanoma, 26.7%; with SK-MEL-28 melanoma, 51.2%.

Regarding `C[C@@H](C[C@H](CCO)c1ccccc1)c1ccc2ccccc2c1`, the growth in the assay with HCT-15 colon was -75% (active); in the assay with HT29 colon, -72.8% (active); in the assay with SNB-75 CNS it was -8.12% (active); with SNB-19 CNS, -78.3% (active); in the assay with U251 CNS, -95% (active); with PC-3 prostate, -89.2% (active). Besides, the growth with SK-MEL-5 melanoma is -87.9% (active); with UACC-62 melanoma, -76.2% (active); with LOX IMVI melanoma, -94.5% (active); in the assay on SK-MEL-28 melanoma it was -79.3% (active).

In the case of `COC1=CC(=O)OC(c2ccc(OC)cc2)C1` (stereo not given), the growth with HCT-15 colon is 121%; in the assay on HT29 colon, 110%; in the assay with SNB-75 CNS, 86.3%; in the assay with SNB-19 CNS, 104%; in the assay with U251 CNS, 117%; in the assay on PC-3 prostate, 105%. For the same compound, the growth in the assay on SK-MEL-5 melanoma was 106%; in the assay on UACC-62 melanoma it was 101%; in the assay on LOX IMVI melanoma, 94.9%; in the assay on SK-MEL-28 melanoma it was 123%.

As to `Cc1nc2n(c(=O)c1CCN1CCC(c3noc4cc(F)ccc34)CC1)CCC[C@@H]2O`, the growth was 93.8% with HCT-15 colon; 95.2% in the assay on HT29 colon; 87.1% with SNB-75 CNS; 102% in the assay with SNB-19 CNS; 93.7% in the assay on U251 CNS; 91.3% in the assay on PC-3 prostate. Besides, the growth with SK-MEL-5 melanoma was 100%; with UACC-62 melanoma, 98.2%; with LOX IMVI melanoma, 97.4%; in the assay on SK-MEL-28 melanoma, 97.9%.
